Experiment [1] can be described thus: NCI Yeast Anticancer Drug Screen. Data for the rad50 strain (AID 155).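 Also: 0% = growth of vehicle-only cultures of the same strain.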 The note with it: S. cerevisiae rad50 strain growth inhibition, hits give high values. An outline of the steps: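 Readout: growth inhibition relative to vehicle-treated cultures. Compound exposure was carried out in a genetically defined yeast strain deficient in DNA damage repair.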
Experiment [2] is described as follows: NCI Yeast Anticancer Drug Screen. Data for the mec2-1 strain (AID 157). The note with it: S. cerevisiae mec2-1 strain, hits give high values. An outline of the steps: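 Strain: mec2-1 (DNA repair/cell cycle alteration). Compound exposure, then growth measured; inhibition expressed relative to vehicle.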
A short description of experiment [3]: NCI Yeast Anticancer Drug Screen. Data for the sgs1 mgt1 strain (AID 161).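 Also: 0% = growth of cultures given vehicle only.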 The note with it: S. cerevisiae sgs1 mgt1 strain, hits give high values. An outline of the steps:
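Genetically altered yeast, compound exposure, growth inhibition relative to vehicle.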

Experiment [4] in a line: NCI Yeast Anticancer Drug Screen. Data for the cln2 rad14 strain (AID 165).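 Also: 0% = growth equal to vehicle treated cultures.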 The following applies: S. cerevisiae cln2 rad14 strain, hits give high values. An outline of the steps:
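Compounds are applied to the cln2 rad14 yeast strain, and growth is then compared with that of vehicle-treated cultures to give inhibition.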

Experiment [5] is described as follows: NCI Yeast Anticancer Drug Screen. Data for the bub3 strain (AID 167). The note with it: S. cerevisiae bub3 mutant strain, hits give high values. An outline of the steps: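 Readout: yeast growth inhibition, expressed relative to vehicle-only wells. The test organism is a mutant strain from a panel with lesions in DNA repair or checkpoint genes.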
The nature of experiment [6]: NCI Yeast Anticancer Drug Screen. Data for the mlh1 rad18 strain (AID 175). The note with it: S. cerevisiae mlh1 rad18 strain growth inhibition, hits give high values. An outline of the steps:
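Read-out is yeast growth inhibition, calculated against vehicle-only controls. The compound was applied to a strain engineered with DNA damage repair alterations.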

The mark [7] stands for this setting: at 5.0 µM (retest, dose inferred, filed as 0.5).
Setting [8] is: at 50.0 µM (retest, dose inferred, filed as 5.0).

The panel holds about 79,000 compounds, 15% with a hit somewhere; the sample as a whole holds those more often. Values without a mark were called inactive. The source made the active and inactive calls. Rule as the data show it: active = growth inhibition above about 70%; inactive = the rest.

For the compound `N#CC(C#N)=C(C1CC1)C1CC1`, the growth inhibition in experiment [1] (setting [7]) is -76%; in experiment [1] (setting [8]), 96% (active); in experiment [1] (at 50.0 µM), 0.4%; in experiment [2] (setting [7]), -42%; in experiment [2] (setting [8]), 94% (active); in experiment [2] (at 50.0 µM), -2.5%. Further, the growth inhibition in experiment [3] (setting [7]) is -47%; in experiment [3] (setting [8]), 96% (active); in experiment [3] (at 50.0 µM), -1.9%; in experiment [4] (setting [7]), -56%; in experiment [4] (setting [8]), 92% (active); in experiment [4] (at 50.0 µM), 41.4%. Further, the growth inhibition in experiment [5] (setting [7]) was -59%; in experiment [5] (setting [8]), 93% (active); in experiment [5] (at 50.0 µM) it was 11.8%; in experiment [6] (setting [7]), -95%; in experiment [6] (setting [8]) it was 94% (active); in experiment [6] (at 50.0 µM), -21.9%.

Take `CCOc1ccc(C(OC)OC)cc1[N+](=O)[O-]`: the growth inhibition in experiment [1] (setting [7]) was 3%; in experiment [1] (setting [8]) it was -7%; in experiment [1] (at 50.0 µM), -12.1%; in experiment [2] (setting [7]) it was -1%; in experiment [2] (setting [8]), 3%; in experiment [2] (at 50.0 µM), -6.9%. Also, the growth inhibition in experiment [3] (setting [7]) is -11%; in experiment [3] (setting [8]), -7%; in experiment [3] (at 50.0 µM), -25.1%; in experiment [4] (setting [7]), -4%; in experiment [4] (setting [8]), 0%; in experiment [4] (at 50.0 µM), 87.5% (active). The growth inhibition in experiment [5] (setting [7]) was 0%; in experiment [5] (setting [8]), 1%; in experiment [5] (at 50.0 µM), -0.8%; in experiment [6] (setting [7]), -1%; in experiment [6] (setting [8]), -7%; in experiment [6] (at 50.0 µM), 10%.

Regarding `N=C(N)SCc1cc(Cl)cc(Cl)c1O`, the growth inhibition in experiment [1] (setting [7]) was 8%; in experiment [1] (setting [8]), 20%; in experiment [1] (at 50.0 µM), 55.2%; in experiment [2] (setting [7]), 4%; in experiment [2] (setting [8]), -6%; in experiment [2] (at 50.0 µM), -1.85%. For the same compound, the growth inhibition was 1% in experiment [3] (setting [7]); 1% in experiment [3] (setting [8]); 16% in experiment [3] (at 50.0 µM); -18% in experiment [4] (setting [7]); -72% in experiment [4] (setting [8]); -2% in experiment [4] (at 50.0 µM). Further, the growth inhibition in experiment [5] (setting [7]) is -14%; in experiment [5] (setting [8]), -19%; in experiment [5] (at 50.0 µM), -9.35%; in experiment [6] (setting [7]), -5%; in experiment [6] (setting [8]), 42%; in experiment [6] (at 50.0 µM) it was 80.2% (active).

With `O=c1ncccn1[C@@H]1O[C@H](CO)[C@H](O)C1O` (stereo not given in full), the growth inhibition in experiment [1] (setting [7]) was 21%; in experiment [1] (setting [8]) it was 22%; in experiment [1] (at 50.0 µM), 64.3%; in experiment [2] (setting [7]), 13%; in experiment [2] (setting [8]), 12%; in experiment [2] (at 50.0 µM), 28.4%. Besides, the growth inhibition in experiment [3] (setting [7]) was 15%; in experiment [3] (setting [8]) it was 12%; in experiment [3] (at 50.0 µM), 4.15%; in experiment [4] (setting [7]), 10%; in experiment [4] (setting [8]), 12%; in experiment [4] (at 50.0 µM), 10.8%. The growth inhibition was 23% in experiment [5] (setting [7]); 10% in experiment [5] (setting [8]); -5.75% in experiment [5] (at 50.0 µM); 7% in experiment [6] (setting [7]); 31% in experiment [6] (setting [8]); -9.3% in experiment [6] (at 50.0 µM).

With `O=C(O)/C(=C\c1ccc(Cl)cc1)c1ccc(C(F)(F)F)cc1[N+](=O)[O-]`, the growth inhibition was 11% in experiment [1] (setting [7]); 76% (active) in experiment [1] (setting [8]); 94.1% (active) in experiment [1] (at 50.0 µM); 8% in experiment [2] (setting [7]); 90% (active) in experiment [2] (setting [8]); 97.5% (active) in experiment [2] (at 50.0 µM). Also, the growth inhibition in experiment [3] (setting [7]) was 0%; in experiment [3] (setting [8]), 91% (active); in experiment [3] (at 50.0 µM), 96% (active); in experiment [4] (setting [7]) it was 21%; in experiment [4] (setting [8]) it was 84% (active); in experiment [4] (at 50.0 µM), 97.6% (active). Also, the growth inhibition is 18% in experiment [5] (setting [7]); 84% (active) in experiment [5] (setting [8]); 96.8% (active) in experiment [5] (at 50.0 µM); 25% in experiment [6] (setting [7]); 93% (active) in experiment [6] (setting [8]); 98.2% (active) in experiment [6] (at 50.0 µM).

As for `Cc1cc(Cl)c(O)c(-c2cc(-c3ccccc3O)c(C#N)c(N)n2)c1`, the growth inhibition is 4% in experiment [1] (setting [7]); 75% (active) in experiment [1] (setting [8]); 59.5% in experiment [1] (at 50.0 µM); -22% in experiment [2] (setting [7]); 80% (active) in experiment [2] (setting [8]); 52.1% in experiment [2] (at 50.0 µM). Moreover, the growth inhibition in experiment [3] (setting [7]) is -28%; in experiment [3] (setting [8]), 80% (active); in experiment [3] (at 50.0 µM), 67.7%; in experiment [4] (setting [7]), -4%; in experiment [4] (setting [8]) it was 65%; in experiment [4] (at 50.0 µM), 69.4%. In addition, the growth inhibition in experiment [5] (setting [7]) was -59%; in experiment [5] (setting [8]), 73% (active); in experiment [5] (at 50.0 µM), 62.4%; in experiment [6] (setting [7]), -23%; in experiment [6] (setting [8]) it was 87% (active); in experiment [6] (at 50.0 µM), 55%.

In the case of `Cc1[nH]nc(C(F)(F)F)c1N=NN1CCC(C(N)=O)CC1`, the growth inhibition is 49% in experiment [1] (setting [7]); 99% (active) in experiment [1] (setting [8]); 99.5% (active) in experiment [1] (at 50.0 µM); 77% (active) in experiment [2] (setting [7]); 100% (active) in experiment [2] (setting [8]); 99.5% (active) in experiment [2] (at 50.0 µM). Also, the growth inhibition in experiment [3] (setting [7]) was 83% (active); in experiment [3] (setting [8]), 99% (active); in experiment [3] (at 50.0 µM), 99.5% (active); in experiment [4] (setting [7]) it was 36%; in experiment [4] (setting [8]) it was 99% (active); in experiment [4] (at 50.0 µM) it was 99.5% (active). The growth inhibition in experiment [5] (setting [7]) was 27%; in experiment [5] (setting [8]), 99% (active); in experiment [5] (at 50.0 µM) it was 99.5% (active); in experiment [6] (setting [7]), 75% (active); in experiment [6] (setting [8]) it was 99% (active); in experiment [6] (at 50.0 µM) it was 99.5% (active).

With `Nc1ccc(C(=O)NN2C(=O)C(Cl)C2c2cc(Br)cc(Br)c2O)cc1` (stereo not given), the growth inhibition was -3% in experiment [1] (setting [7]); 64% in experiment [1] (setting [8]); 96.2% (active) in experiment [1] (at 50.0 µM); -12% in experiment [2] (setting [7]); 80% (active) in experiment [2] (setting [8]); 94.2% (active) in experiment [2] (at 50.0 µM). Moreover, the growth inhibition in experiment [3] (setting [7]) was -3%; in experiment [3] (setting [8]), 91% (active); in experiment [3] (at 50.0 µM), 93.7% (active); in experiment [4] (setting [7]) it was -20%; in experiment [4] (setting [8]) it was 76% (active); in experiment [4] (at 50.0 µM), 89% (active). Further, the growth inhibition in experiment [5] (setting [7]) is 10%; in experiment [5] (setting [8]) it was 54%; in experiment [5] (at 50.0 µM) it was 98.2% (active); in experiment [6] (setting [7]), 5%; in experiment [6] (setting [8]), 85% (active); in experiment [6] (at 50.0 µM) it was 94.7% (active).

For `Cc1ccc(NC(Nc2ccc(C)cc2C)=C(/C=C(\Cl)[N+](=O)[O-])[N+](=O)[O-])c(C)c1`, the growth inhibition in experiment [1] (setting [7]) is 99% (active); in experiment [1] (setting [8]), 97% (active); in experiment [1] (at 50.0 µM) it was 96.6% (active); in experiment [2] (setting [7]), 99% (active); in experiment [2] (setting [8]) it was 97% (active); in experiment [2] (at 50.0 µM), 96.1% (active). The growth inhibition in experiment [3] (setting [7]) is 99% (active); in experiment [3] (setting [8]), 97% (active); in experiment [3] (at 50.0 µM), 95.5% (active); in experiment [4] (setting [7]) it was 98% (active); in experiment [4] (setting [8]), 93% (active); in experiment [4] (at 50.0 µM), 93.2% (active). Besides, the growth inhibition in experiment [5] (setting [7]) is 99% (active); in experiment [5] (setting [8]) it was 97% (active); in experiment [5] (at 50.0 µM), 96% (active); in experiment [6] (setting [7]) it was 99% (active); in experiment [6] (setting [8]), 96% (active); in experiment [6] (at 50.0 µM), 96.3% (active).

In the case of `O=C(/C=C/c1ccc(O)cc1)c1cc(Cl)ccc1O`, the growth inhibition in experiment [1] (setting [7]) is 10%; in experiment [1] (setting [8]) it was 96% (active); in experiment [1] (at 50.0 µM) it was 95.7% (active); in experiment [2] (setting [7]), 6%; in experiment [2] (setting [8]) it was 97% (active); in experiment [2] (at 50.0 µM), 95.7% (active). In addition, the growth inhibition in experiment [3] (setting [7]) was 36%; in experiment [3] (setting [8]), 97% (active); in experiment [3] (at 50.0 µM) it was 92.4% (active); in experiment [4] (setting [7]) it was -4%; in experiment [4] (setting [8]) it was 97% (active); in experiment [4] (at 50.0 µM), 94.2% (active). Further, the growth inhibition in experiment [5] (setting [7]) was 4%; in experiment [5] (setting [8]), 97% (active); in experiment [5] (at 50.0 µM), 96.5% (active); in experiment [6] (setting [7]) it was 7%; in experiment [6] (setting [8]), 96% (active); in experiment [6] (at 50.0 µM), 93.3% (active).

(Values after PubChem BioAssay (NCI).)
